Drawing on the supplement of paper PMC10849652, this text covers log2 fold change for 23 targets.

The full data set covers some 8,800 targets. This sample favours those with a hit. About 0.5% of all pairs of compound and target were hits. A number with no mark means an inactive call.

Sequence of UniProt Q14CS0 (Q14CS0 whole entry, looked up): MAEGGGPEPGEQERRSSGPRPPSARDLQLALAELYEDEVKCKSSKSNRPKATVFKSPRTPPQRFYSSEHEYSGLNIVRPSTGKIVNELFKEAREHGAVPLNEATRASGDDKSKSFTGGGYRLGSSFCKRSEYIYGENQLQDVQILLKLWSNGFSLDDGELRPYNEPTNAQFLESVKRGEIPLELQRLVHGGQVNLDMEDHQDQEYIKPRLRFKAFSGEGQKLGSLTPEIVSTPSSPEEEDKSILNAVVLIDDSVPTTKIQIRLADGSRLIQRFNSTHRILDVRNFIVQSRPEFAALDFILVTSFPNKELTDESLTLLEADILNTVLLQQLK
Sequence of UniProt O95271 (O95271 whole entry, looked up): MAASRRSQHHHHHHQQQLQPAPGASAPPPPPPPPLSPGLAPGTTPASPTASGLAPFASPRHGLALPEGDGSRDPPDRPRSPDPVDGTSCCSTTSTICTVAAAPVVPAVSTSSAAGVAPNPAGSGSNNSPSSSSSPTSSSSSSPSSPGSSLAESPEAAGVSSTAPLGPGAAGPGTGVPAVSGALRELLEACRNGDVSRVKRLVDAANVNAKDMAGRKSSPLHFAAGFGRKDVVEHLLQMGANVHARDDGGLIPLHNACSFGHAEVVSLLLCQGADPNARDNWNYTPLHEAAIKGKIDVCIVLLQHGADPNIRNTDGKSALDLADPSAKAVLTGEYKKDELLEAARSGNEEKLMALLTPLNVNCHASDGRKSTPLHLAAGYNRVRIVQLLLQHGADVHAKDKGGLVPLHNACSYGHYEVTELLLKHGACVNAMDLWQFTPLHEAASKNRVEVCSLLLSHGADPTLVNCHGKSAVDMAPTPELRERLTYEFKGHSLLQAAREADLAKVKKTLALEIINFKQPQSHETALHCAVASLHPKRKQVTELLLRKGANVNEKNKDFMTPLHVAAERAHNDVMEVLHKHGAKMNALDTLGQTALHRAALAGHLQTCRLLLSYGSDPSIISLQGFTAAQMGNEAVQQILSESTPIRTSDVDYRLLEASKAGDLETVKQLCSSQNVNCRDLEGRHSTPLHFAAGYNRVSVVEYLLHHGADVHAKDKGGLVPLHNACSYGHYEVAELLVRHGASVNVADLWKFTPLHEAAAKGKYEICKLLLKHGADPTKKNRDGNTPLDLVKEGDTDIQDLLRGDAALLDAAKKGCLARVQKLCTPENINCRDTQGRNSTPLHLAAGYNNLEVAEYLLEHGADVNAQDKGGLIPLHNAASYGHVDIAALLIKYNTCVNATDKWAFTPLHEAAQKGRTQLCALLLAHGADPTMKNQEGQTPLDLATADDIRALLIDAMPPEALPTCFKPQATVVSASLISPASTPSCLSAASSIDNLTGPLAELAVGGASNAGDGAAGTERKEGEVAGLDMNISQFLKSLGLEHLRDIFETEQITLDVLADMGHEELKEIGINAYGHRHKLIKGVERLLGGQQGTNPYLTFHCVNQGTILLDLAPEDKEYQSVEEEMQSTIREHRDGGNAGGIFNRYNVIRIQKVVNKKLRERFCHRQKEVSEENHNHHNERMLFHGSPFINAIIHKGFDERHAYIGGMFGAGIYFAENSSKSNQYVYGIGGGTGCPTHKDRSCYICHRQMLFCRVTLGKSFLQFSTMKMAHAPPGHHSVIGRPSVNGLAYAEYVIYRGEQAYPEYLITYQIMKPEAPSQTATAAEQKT
Sequence of UniProt O60637 (O60637 whole entry, looked up): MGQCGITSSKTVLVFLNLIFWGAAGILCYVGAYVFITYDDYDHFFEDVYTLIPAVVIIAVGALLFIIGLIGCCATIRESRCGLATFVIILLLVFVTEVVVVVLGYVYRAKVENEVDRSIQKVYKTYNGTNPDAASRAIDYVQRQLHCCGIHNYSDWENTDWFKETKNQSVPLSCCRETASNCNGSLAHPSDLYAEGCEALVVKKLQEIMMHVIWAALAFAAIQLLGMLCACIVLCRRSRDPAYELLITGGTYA
Sequence of UniProt Q9NRX6 (Q9NRX6 whole entry, looked up): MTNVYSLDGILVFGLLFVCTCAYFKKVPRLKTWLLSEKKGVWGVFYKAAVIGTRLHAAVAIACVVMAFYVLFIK
Sequence of UniProt Q9BRN9 (Q9BRN9 whole entry, looked up): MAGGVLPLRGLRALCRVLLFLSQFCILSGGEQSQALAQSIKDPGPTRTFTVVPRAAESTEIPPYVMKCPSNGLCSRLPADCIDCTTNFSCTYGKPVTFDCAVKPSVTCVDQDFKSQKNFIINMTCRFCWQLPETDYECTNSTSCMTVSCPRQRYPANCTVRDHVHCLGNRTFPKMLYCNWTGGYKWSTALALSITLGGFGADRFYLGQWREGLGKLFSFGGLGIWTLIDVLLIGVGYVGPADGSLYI
Sequence of UniProt P21580 (P21580 whole entry, looked up): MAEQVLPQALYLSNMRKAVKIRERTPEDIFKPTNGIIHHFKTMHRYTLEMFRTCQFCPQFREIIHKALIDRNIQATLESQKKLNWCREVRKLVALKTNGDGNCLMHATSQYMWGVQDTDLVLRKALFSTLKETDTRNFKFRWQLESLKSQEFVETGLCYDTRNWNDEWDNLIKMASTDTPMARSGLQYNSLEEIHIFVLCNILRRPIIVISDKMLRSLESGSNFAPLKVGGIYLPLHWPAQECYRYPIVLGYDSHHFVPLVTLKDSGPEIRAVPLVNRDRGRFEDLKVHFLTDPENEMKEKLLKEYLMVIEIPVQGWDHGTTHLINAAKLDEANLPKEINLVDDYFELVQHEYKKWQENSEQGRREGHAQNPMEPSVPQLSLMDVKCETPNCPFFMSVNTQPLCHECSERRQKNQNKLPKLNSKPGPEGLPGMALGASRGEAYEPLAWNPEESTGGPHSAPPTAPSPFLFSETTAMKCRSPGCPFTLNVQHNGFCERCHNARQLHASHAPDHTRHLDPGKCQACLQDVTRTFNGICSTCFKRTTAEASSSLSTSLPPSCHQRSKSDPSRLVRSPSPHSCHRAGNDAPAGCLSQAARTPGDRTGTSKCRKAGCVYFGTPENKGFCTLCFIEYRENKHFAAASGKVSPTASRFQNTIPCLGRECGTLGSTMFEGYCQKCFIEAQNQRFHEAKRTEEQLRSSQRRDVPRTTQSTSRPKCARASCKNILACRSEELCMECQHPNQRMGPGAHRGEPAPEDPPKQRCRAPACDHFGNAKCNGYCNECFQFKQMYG
Sequence of UniProt Q8NDZ6 (Q8NDZ6 whole entry, looked up): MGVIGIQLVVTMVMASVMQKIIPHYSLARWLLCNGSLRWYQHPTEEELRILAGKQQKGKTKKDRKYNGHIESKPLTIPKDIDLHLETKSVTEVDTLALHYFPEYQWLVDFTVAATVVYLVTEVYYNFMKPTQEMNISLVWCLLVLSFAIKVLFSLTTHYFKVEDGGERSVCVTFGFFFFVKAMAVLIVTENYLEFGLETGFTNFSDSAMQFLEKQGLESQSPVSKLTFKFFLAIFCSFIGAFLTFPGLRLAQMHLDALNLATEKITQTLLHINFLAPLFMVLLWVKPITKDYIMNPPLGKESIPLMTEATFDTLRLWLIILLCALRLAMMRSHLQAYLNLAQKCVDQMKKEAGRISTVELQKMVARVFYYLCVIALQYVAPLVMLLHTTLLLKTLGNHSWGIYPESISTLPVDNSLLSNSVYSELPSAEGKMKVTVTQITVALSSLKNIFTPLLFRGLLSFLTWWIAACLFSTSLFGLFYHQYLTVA
Sequence of UniProt Q01664 (Q01664 whole entry, looked up): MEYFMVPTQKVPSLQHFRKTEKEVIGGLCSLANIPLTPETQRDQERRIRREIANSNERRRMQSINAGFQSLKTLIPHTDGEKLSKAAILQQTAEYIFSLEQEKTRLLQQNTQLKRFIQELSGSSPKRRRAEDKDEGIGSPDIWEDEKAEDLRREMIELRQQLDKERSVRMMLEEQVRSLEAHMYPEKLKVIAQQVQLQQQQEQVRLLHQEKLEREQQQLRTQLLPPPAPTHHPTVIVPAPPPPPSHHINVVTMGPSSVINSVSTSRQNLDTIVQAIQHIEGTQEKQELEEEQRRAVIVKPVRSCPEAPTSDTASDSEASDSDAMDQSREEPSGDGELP
Sequence of UniProt P06753 (P06753 whole entry, looked up): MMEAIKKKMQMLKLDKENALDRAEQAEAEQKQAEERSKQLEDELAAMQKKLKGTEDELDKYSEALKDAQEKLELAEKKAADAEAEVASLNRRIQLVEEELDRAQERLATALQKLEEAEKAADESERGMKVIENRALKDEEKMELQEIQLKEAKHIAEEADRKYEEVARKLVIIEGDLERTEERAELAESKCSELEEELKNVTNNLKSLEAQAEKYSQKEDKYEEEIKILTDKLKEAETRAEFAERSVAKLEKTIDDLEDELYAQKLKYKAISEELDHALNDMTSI
Sequence of UniProt Q96LJ8 (Q96LJ8 whole entry, looked up): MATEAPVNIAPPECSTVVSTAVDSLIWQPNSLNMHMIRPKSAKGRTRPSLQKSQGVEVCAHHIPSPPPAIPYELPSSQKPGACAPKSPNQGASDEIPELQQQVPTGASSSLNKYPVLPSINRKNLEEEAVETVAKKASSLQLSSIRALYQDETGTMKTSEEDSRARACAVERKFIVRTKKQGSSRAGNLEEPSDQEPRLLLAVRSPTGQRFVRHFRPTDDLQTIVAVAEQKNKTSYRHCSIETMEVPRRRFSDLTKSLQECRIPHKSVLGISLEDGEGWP
Sequence of UniProt P10646 (P10646 whole entry, looked up): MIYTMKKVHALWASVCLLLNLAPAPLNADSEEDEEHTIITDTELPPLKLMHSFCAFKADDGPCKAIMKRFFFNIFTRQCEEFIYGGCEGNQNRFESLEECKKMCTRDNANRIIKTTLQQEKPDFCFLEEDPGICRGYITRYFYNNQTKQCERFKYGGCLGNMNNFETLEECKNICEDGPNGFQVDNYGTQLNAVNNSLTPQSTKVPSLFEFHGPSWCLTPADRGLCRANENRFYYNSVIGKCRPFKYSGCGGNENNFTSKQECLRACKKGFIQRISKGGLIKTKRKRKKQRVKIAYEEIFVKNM
Sequence of UniProt P62328 (P62328 whole entry, looked up): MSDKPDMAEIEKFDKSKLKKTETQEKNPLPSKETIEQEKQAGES

Compound in this test: Cc1cc(Nc2cc(N3CCN(C)CC3)nc(Sc3ccc(NC(=O)C4CC4)cc3)n2)n[nH]1 [tozasertib]
The test can be described thus: log2 fold change, soluble protein after heating vs DMSO (PISA); higher = thermal stabilisation; K562 lysate, 10 uM; active = over 0.2 and 3.5 SD of the protein, either way, in both replicates (recomputed). The essentials: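 The values are log-two fold changes in thermal stability compared with solvent controls and come from duplicates. They were obtained by TMTpro 16plex LC-MS/MS, with channel sums equalised, on the supernatant after 21,000xg for 90 min. That supernatant came from crude K562 extract at 1 mg/mL protein treated with 10 μM compound for 30 min, heated for 3 min across 48°C-58°C, pooled and brought to 0.5% NP-40 at 4°C.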
With TMEM132A isoform 2 (UniProt Q24JP5), the log2 fold change is 0.042.

UBIAD1 (UniProt Q9Y5Z9): the log2 fold change was -0.024. Next, TMEM161B (UniProt Q8NDZ6): 0.009. Take TK1 (UniProt K7ERV3): the log2 fold change is 0.319 (active). Consider U2AF1L5 (UniProt P0DN76), for which the log2 fold change is 0.207. Next, TUBB4A (UniProt P04350): -0.138; TM2D3 (UniProt Q9BRN9): -0.075. On to TUBGCP5 (UniProt Q96RT8), for which the log2 fold change was 0.113. Consider UBXN10 (UniProt Q96LJ8), for which the log2 fold change was 0.006. UBXN2B (UniProt Q14CS0): the log2 fold change was 0.027. On to UCHL5 (UniProt Q5LJA9), for which the log2 fold change is 0.003. Take TNFAIP3 (UniProt P21580): the log2 fold change is 0.744.

For TUBB6 (UniProt K7ES63), the log2 fold change was 0.122. For the target TFAP4 (UniProt Q01664), the log2 fold change is -0.05. As to TMEM164 (UniProt Q5U3C3), the log2 fold change was -0.091.

As for TTLL12 (UniProt V9GY16), the log2 fold change was -0.087. Then TPM3 isoform 3 (UniProt P06753), with 0.143.

Consider TXNIP (UniProt Q9H3M7), for which the log2 fold change is -0.015. For TMSB4X (UniProt P62328), the log2 fold change was 0.123.

Regarding TNKS (UniProt O95271), the log2 fold change is 0.073. Regarding TSPAN3 (UniProt O60637), the log2 fold change is -0.01. TMEM167B (UniProt Q9NRX6): the log2 fold change was -0.003. In the case of TFPI (UniProt P10646), the log2 fold change was -0.01.
